In the supplement of paper PMC12645437, “Orthogonal IMiD-Degron Pairs Induce Selective Protein Degradation in Cells” (ACS Chemical Biology, 2025):
Over roughly 8,300 sequences, “log2 fold change of degron read counts, EGFP-low vs EGFP+ sorted cells (limma voom), compound-induced degradation” has its median near -1.1; the highest 2% begin near 3.2. Many of the other results were omitted from the sample, so the highest values are more common in it than they were.

T1: CRBN, Q96SW2
T1 chain: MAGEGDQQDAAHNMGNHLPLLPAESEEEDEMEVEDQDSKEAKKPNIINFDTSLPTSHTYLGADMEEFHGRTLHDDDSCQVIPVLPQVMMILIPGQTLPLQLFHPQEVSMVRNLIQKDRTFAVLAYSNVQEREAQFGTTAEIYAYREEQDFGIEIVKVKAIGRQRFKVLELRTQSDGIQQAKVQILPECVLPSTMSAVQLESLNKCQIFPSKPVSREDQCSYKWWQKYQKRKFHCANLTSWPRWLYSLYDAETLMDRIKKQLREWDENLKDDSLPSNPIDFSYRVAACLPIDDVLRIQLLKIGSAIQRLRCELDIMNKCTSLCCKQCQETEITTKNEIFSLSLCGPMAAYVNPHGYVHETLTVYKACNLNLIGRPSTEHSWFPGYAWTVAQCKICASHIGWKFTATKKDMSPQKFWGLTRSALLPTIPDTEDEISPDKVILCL


Biological target: T1, CRBN, Q96SW2
Test: log2 fold change of degron read counts, EGFP-low vs EGFP+ sorted cells (limma voom), compound-induced degradation; higher = more compound-induced degradation of the degron-EGFP fusion; degrons are variants of IKZF1/3 zinc finger 2; compound dose not given here
Conditions: Jurkat, 18 h
Procedure: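 Pooled library of 8380 IKZF3 ZF2 degron mutants (positions 146-167 varied within the IKZF3 130-189 degron; only the varied core is printed, flanks not printed) fused to EGFP with IRES-mCherry, lentivirally expressed in Jurkat cells. mCherry+ cells were treated with one IMiD compound for 18 h (dose not stated) and FACS-sorted into EGFP-low and EGFP+ populations. Degron sequences were counted by NGS, and log2FC (EGFP-low vs EGFP+) was estimated by limma voom over 3 biological replicates.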

[1] = compound: compound 19 (5-tert-butyl-thalidomide)
[2] = compound: compound 22 (5-morpholino-thalidomide)
[3] = compound: compound 33 (diphenyl IMiD analogue)
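Note: pooled lentiviral library of zinc finger degron-EGFP fusions in mCherry-positive Jurkat cells, FACS-sorted after compound exposure, with degron abundance counted by next-generation sequencing.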

Sequence	log2 fold change of degron read counts [1]	log2 fold change of degron read counts [2]	log2 fold change of degron read counts [3]	log2 fold change of degron read counts (compound: thalidomide)
LRCEICGFFCTQKGNLLRHIKL [46L_47R_49E_50I_52G_53F_54F_55C_67L_, Q9UKT9]	-0.285	-0.446	0.954	1.12
FSCNQCGHKFTQKGNLLRHIKL [46F_47S_49N_50Q_52G_53H_54K_55F_67L_, Q9UKT9]	-2.24	-2.55	-2.41	-2.6
FACEQCGAYFTQKGNLLRHIKL [46F_47A_49E_50Q_52G_53A_54Y_55F_67L_, Q9UKT9]	-0.764	-2.44	-1.5	-1.62
FCCNQCGHDFTQKGNLLRHIKL [46F_47C_49N_50Q_52G_53H_54D_55F_67L_, Q9UKT9]	-2.95	-3.42	-3.04	-2.8
FDCNQCGRCFTQKGNLLRHIKL [46F_47D_49N_50Q_52G_53R_54C_55F_67L_, Q9UKT9]	-2.4	-2.73	-2.2	-1.93
FGCPVCGAAFTQKGNLLRHIKL [46F_47G_49P_50V_52G_53A_54A_55F_67L_, Q9UKT9]	3.32	2.34	2.97	1.29
FMCPVCGAAFTQKGNLLRHIKL [46F_47M_49P_50V_52G_53A_54A_55F_67L_, Q9UKT9]	1.72	2.21	3.08	2.11
FWCPVCGAAFTQKGNLLRHIKL [46F_47W_49P_50V_52G_53A_54A_55F_67L_, Q9UKT9]	3.13	3.69	2.44	1.11
FQCPQCGAAFTQKGNLLRHIKL [46F_47Q_49P_50Q_52G_53A_54A_55F_67L_, Q9UKT9]	-0.422	1.04	0.683	3.27
FHCPVCGAAFTQKGNLLRHIKL [46F_47H_49P_50V_52G_53A_54A_55F_67L_, Q9UKT9]	2.96	2.4	2.16	0.942
FCCPVCGAAFTQKGNLLRHIKL [46F_47C_49P_50V_52G_53A_54A_55F_67L_, Q9UKT9]	3.16	2.58	2.48	2.16
FECPVCGAAFTQKGNLLRHIKL [46F_47E_49P_50V_52G_53A_54A_55F_67L_, Q9UKT9]	2.1	-0.445	2.32	3
FYCPQCGAAFTQKGNLLRHIKL [46F_47Y_49P_50Q_52G_53A_54A_55F_67L_, Q9UKT9]	1.03	1.46	1.86	-0.429
FVCPQCGAAFTQKGNLLRHIKL [46F_47V_49P_50Q_52G_53A_54A_55F_67L_, Q9UKT9]	-1.44	1.34	1.04	1.46
FQCPVCGAAFTQKGNLLRHIKL [46F_47Q_49P_50V_52G_53A_54A_55F_67L_, Q9UKT9]	2.54	3.1	2.52	3.69
FICPVCGAAFTQKGNLLRHIKL [46F_47I_49P_50V_52G_53A_54A_55F_67L_, Q9UKT9]	-0.386	2.86	2.22	2.77
FVCPVCGAAFTQKGNLLRHIKL [46F_47V_49P_50V_52G_53A_54A_55F_67L_, Q9UKT9]	0.708	3.2	2.37	3.08
FFCPICGRMFTQKGNLLRHIKL [46F_47F_49P_50I_52G_53R_54M_55F_67L_, Q9UKT9]	0.209	-0.113	0.441	-0.935
